# Only some compounds are listed: those with a hit (about 3.1% of all), similar ones and a draw of the others.
# Nrf2 block = Nrf2 qHTS screen for inhibitors; AID 504444, 2011; actives 2.1% (n = 360,000); Potency, µM (series often up to 46 µM), without a hit: top-dose activity change, negative = inhibition, usual class: inhibitors; A549 ARE-Fluc reporter, luciferase luminescence, 18-24 h; also: % is scaled to controls: 0 for no effect and ±100 for the full control effect; nearly all actives have a fitted effect of over 60% in size
#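 Reporter: ARE-Fluc in A549. Exposure: 18-24 h, 37 °C, 5% CO2, 5% FBS OPTI-MEM. Readouts: fluorescent cytotoxicity (CellTiter-Fluor), then luminescent Nrf2 signal after BugLite.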
# TrxR1 inh = qHTS Assay for Inhibitors of Mammalian Selenoprotein Thioredoxin Reductase 1 (TrxR1): qHTS; Thioredoxin reductase 1, cytoplasmic (Rattus norvegicus), O89049; recombinant rTrxR1, NADPH fluorescence consumption, selenite substrate; Potency, µM (titrated, usually from 114 µM), inactives show top-dose activity change, negative = inhibition, usual class: inhibitors; actives 1% (n = 390,000); AID 588453, 2011; also: % is scaled to controls: 0 for no effect and ±100 for the full control effect; nearly all actives have a fitted effect of over 65% in size
#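 Rat TrxR1 (90 nM in the dispensed reagent) was pre-reduced with 400 uM NADPH for 5 min at room temperature, then incubated with compound for 15 min. After 400 uM selenite was added, NADPH fluorescence (Ex 340/Em 450 nm) was followed for 8 min.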
# TrxR1 substrate = qHTS Assay for Substrates of Mammalian Selenoprotein Thioredoxin Reductase 1 (TrxR1): qHTS; actives 0.01% (n = 390,000); Potency, µM (highest dose often 114 µM), for inactives: at the top dose activity change, negative = substrate turnover; Thioredoxin reductase 1, cytoplasmic (Rattus norvegicus), O89049; AID 588456, 2011; purified TrxR1 substrate turnover, NADPH consumption readout; also: % is scaled to controls: 0 for no effect and ±100 for the full control effect; nearly all actives have a fitted effect of over 50% in size
#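 Rat TrxR1, dispensed at 90 nM, was prereduced with 400 uM NADPH (final) for 5 min at ~22 deg C, then incubated with compound 15 min before 400 uM selenite. A first-read NADPH fluorescence drop versus no-compound background flagged substrates.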
# A549 tox-1 = Nrf2 qHTS screen for inhibitors: counterscreen for cytotoxicity; actives 0.16% (n = 390,000); A549 ARE-Fluc cells, CellTiter-Fluor viability, 18-24 h; Potency, µM (top dose mostly 46 µM), for inactives: top-dose activity change, negative = cytotoxicity, hits mostly inhibitors; AID 504648, 2011; also: % is scaled to controls: 0 for no effect and ±100 for the full control effect
#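 A549 ARE_Fluc cells in 5% FBS OPTI-MEM were exposed to compounds in concentration-response for 18-24 h at 37 deg C. Viability was read by CellTiter-Fluor fluorescence (Ex 405/Em 525) after 30 min, before the luciferase read.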
# Mito fusion act = qHTS Assay for Small Molecule Inhibitors of Mitochondrial Division or Activators of Mitochondrial Fusion; S. cerevisiae fusion-defective mutant growth rescue, CellTiterGlo 48 h; Potency, µM (top dose mostly 46.1 µM), inactives show top-dose growth rescue (activation), most hits filed as activators; actives 0.23% (n = 320,000); AID 485298, 2010; also: % of control where 0% means no effect; nearly all actives have a fitted effect of over 45% in size
#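 Temperature-sensitive fusion-defective S. cerevisiae (e.g. fzo1-1, mgm1-5) were grown with compound in YPEG medium (3% ethanol, 3% glycerol) for 48 hours at 37C. Growth rescue was measured as viability by CellTiterGlo luminescence after 10 minutes at ambient.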
# IDH1 R132H inh = qHTS for Inhibitors of mutant isocitrate dehydrogenase 1 (IDH1): qHTS. IDH1-R132H enzyme, NADPH consumption, diaphorase/resazurin fluorescence. Potency, µM (titrated, usually from 76.6 µM), for inactives: top-dose activity change, negative = inhibition, hits mostly inhibitors. actives 0.093% (n = 390,000). AID 602179, 2012; also: % is scaled to controls: 0 for no effect and ±100 for the full control effect; nearly all actives have a fitted effect of over 65% in size
# Target sequence (O75874 whole entry R132H, stated change not applied): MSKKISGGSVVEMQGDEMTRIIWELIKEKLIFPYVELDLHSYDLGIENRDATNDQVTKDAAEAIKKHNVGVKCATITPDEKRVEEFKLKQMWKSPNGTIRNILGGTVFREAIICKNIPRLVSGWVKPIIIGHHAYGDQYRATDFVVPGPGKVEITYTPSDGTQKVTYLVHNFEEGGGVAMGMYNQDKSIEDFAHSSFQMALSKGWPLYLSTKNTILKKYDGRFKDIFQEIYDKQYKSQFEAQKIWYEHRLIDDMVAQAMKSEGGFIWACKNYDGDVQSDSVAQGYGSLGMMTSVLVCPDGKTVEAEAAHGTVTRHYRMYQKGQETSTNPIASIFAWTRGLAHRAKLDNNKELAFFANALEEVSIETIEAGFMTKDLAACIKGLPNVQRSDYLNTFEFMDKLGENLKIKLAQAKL
#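 IDH1-R132H (0.5 ug/mL dispensed) in pH 7.5 Tris buffer was preincubated 30 min with compound, then given a substrate mix of 0.016 mM NADPH and 2 mM alpha-KG for 80 min at room temperature; remaining NADPH was read by diaphorase/resazurin fluorescence.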
# FLuc enzyme inh = Nrf2 qHTS screen for inhibitors: Purified Fluc Biochemical Counterscreen for Hit Validation; shares compounds with Nrf2 block; purified firefly luciferase, luminescence inhibition; Potency, µM (top dose mostly 57.5 µM), for the others: at the highest dose activity change, negative = inhibition, actives largely listed as inhibitors; actives 4% (n = 1,400); AID 720522, 2013; also: % is scaled to controls: 0 for no effect and ±100 for the full control effect; nearly all actives have a fitted effect of over 65% in size
# A549 tox-2 = Nrf2 qHTS screen for inhibitors: A549 ARE-Fluc Cytotoxicity Counterscreen for Hit Validation | shares compounds with Nrf2 block | A549 ARE-Fluc cells, cytotoxicity counterscreen | Potency, µM (top dose mostly 46.1 µM), without a hit: at the highest dose activity change, negative = cytotoxicity, actives largely listed as inhibitors | actives 2% (n = 1,400) | AID 720523, 2013;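 also: cells exposed to compounds for 18 to 24 hours; % is scaled to controls: 0 for no effect and ±100 for the full control effect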
# Nrf2 ARE inh = Nrf2 qHTS screen for inhibitors: Nrf2 A549 ARE-Fluc Confirmation Assay for Hit Validation | Potency, µM (highest dose often 46.1 µM), for the others: top-dose activity change, negative = inhibition, hits mostly inhibitors | AID 720524, 2013 | A549 ARE-firefly luciferase reporter, luminescence | shares compounds with Nrf2 block | actives 74% (n = 1,400); also: % is scaled to controls: 0 for no effect and ±100 for the full control effect; nearly all actives have a fitted effect of over 65% in size
# * hit, by the source's call; u = inconclusive; x = no result shown; [ ] = dose if it differs, or a comment. Calls follow the shape of the dose curve; as a rule, active = well fitted curve in the direction sought with a large enough effect; inconclusive = small, poorly fitted or top-dose-only effect, or another doubt; inactive = no such curve, though single readings can be large; an effect the other way counts as inactive or inconclusive. Potency is read from the fitted curve at half-maximal effect.
SMILES,Nrf2 block,TrxR1 inh,TrxR1 substrate,A549 tox-1,Mito fusion act,IDH1 R132H inh,FLuc enzyme inh,A549 tox-2,Nrf2 ARE inh
C(=C\c1ccccn1)/c1ccccc1,x,-30%,-22%,x,x,x,0%,-33%,10µM*
CNC(=O)C1(C(F)(F)F)C/C(=C/CCO)CCCO1 (stereo unspecified),7%,10%,-3%,0%,x,x,x,x,x
CCc1ccccc1-n1nnc(-c2nsc(NC(=O)c3ccc(C)c(C)c3)n2)c1C,8.2µM*,21%[57.1 µM],1%[57.1 µM],-4%,x,0%,-14%,-21%,21µM*
COc1cc(C(C[N+](=O)[O-])c2c(C)cc3ccccn23)ccc1O (stereo unspecified),u,-52%,4%[57.1 µM],-16%,19%,-14%,x,x,x
Cc1ccc(C)c(NC(=S)NC(NC(=O)/C=C/c2ccccc2)C(Cl)(Cl)Cl)c1 (stereo unspecified),8.2µM*,16%,8%,-27%,-2%,4%,-21%,u,0.37µM*
O=S1(=O)CCO[C@H]2CCCC[C@@H]2N1Cc1ccccc1Br,x,-5%,-5%,x,x,x,x,x,x
CC(C)[C@H](NC(=O)c1ccccc1F)C(=O)Nc1nc2c(s1)CCCC2,13%,13%[57.1 µM],4%[57.1 µM],0%,-4%,7%,x,x,x
CN(C)CCNc1nc2sc3c(c2c(=O)n1CCc1ccccc1)CCCCC3,-12%,17%,1%,u,11%,-2%,x,x,x
CCOc1ccc(-n2c(-c3ccc(OC)cc3)c[n+]3c2CCCCC3)cc1,2.6µM*,18%[57.1 µM],-15%[57.1 µM],u,-1%,10%,2%,-19%,3.7µM*
c1ccc(C2Nc3cccc4cccc(c34)N2)cc1,12%,u,10%,-2%,-3%,7%,x,x,x
O=C(CSc1c2c(nc3ccc(Cl)cc13)CCCC2)N1CCN(c2cccc(Cl)c2)CC1,9.2µM*,10%,0%,-27%,x,-2%,2%,u,u
C=C1C=C(C(F)F)n2ncc(C(=O)N3CCN(c4ccccc4)CC3)c2N1,x,-2%,0%,x,x,x,x,x,x
NC(=O)c1ccc(NC(=O)C#Cc2ccccc2)cc1,4.6µM*,u,-2%,-18%,3%,-14%,u,u,5.8µM*
O=c1c2sc3ccccc3c2n(Cc2cccc(C(F)(F)F)c2)c(=O)n1-c1ccccc1,-16%,32%,25%,-10%,x,-2%,x,x,x
COc1ccccc1NS(=O)(=O)c1cc(NC(=O)CCC(=O)c2cccs2)ccc1Cl,8.2µM*,8%[57.1 µM],3%[57.1 µM],-17%,7%,1%,-5%,-1%,u
CCOc1ccc(NC2C=CS(=O)(=O)C2)cc1 (stereo unspecified),u,u,8%[57.1 µM],-2%,-7%,1%,x,x,x
CC(C)CCOc1cccc(OCC(=O)Nc2ccncc2)c1,9.2µM*,9%,2%,1%,-58%,-13%,-17%,-4%,3.7µM*
O=S(=O)(c1ccc2c(c1)OCCO2)N1CCC(c2nc3ccc(Cl)cc3[nH]2)CC1,4.6µM*,26%,6%,u,5%,3%,-13%,-22%,10µM*
C=CCn1cc(/C=C/c2cc[n+](C)cc2)c2ccccc21,2.3µM*,-25%,-22%,u,-5%,14%,1%,-29%,1.8µM*
CC(=O)N1c2ccc(S(=O)(=O)NCC3CCC(C(=O)NC4CCCCC4C)CC3)cc2CC1C (stereo unspecified),u,23%,5%,2%,3%,-7%,x,x,x
COc1ccc(NC(=O)C(C)N2c3cccc4cccc(c34)S2(=O)=O)cc1OC (stereo unspecified),8.2µM*,13%,3%[57.1 µM],-28%,13%,0%,-1%,-8%,23µM*
c1ccc(CC2CCN(c3ncnc4sccc34)CC2)cc1,5.2µM*,17%[11.4 µM],6%[11.4 µM],-5%,3%,15%,-29%,-3%,3.7µM*
Cc1ccc(-c2nn(-c3ccc(F)cc3F)c3c2cnc2ccc(F)cc23)cc1,x,8%[57.1 µM],6%[57.1 µM],2%,x,-10%,x,x,x
COc1ccc(C(=O)C=Cc2ccc(OCc3ccccc3)c(OC)c2)cc1OC,x,x,x,x,x,-2%,x,x,x
COc1ccc(-c2csc(NC(=O)c3ccc(S(=O)(=O)N4CCc5ccccc5C4)cc3)n2)cc1,5.2µM*,20%,-21%[57.1 µM],-11%,-2%,2%,4%,0%,-27%
Cc1nn(C)c(C)c1CNC(=O)c1cnn2c1NC(c1ccccc1)CC2C(F)(F)F (stereo unspecified),1%,-18%,-6%,-4%,1%,0%,x,x,x
